Assay results as given in PubChem BioAssay AID1159580 (chemical genetic matrix, 2015).
Hit rate of the full screen: of about 5,500 compounds, about 2,000 (36%) were called active. About 18% were inconclusive and are not listed. No stated cut-off is given here; in the data, active means normalized growth mostly below about 0.91 (no sharp cut-off); inconclusive means no clear call, values can overlap the other calls; inactive means mostly above about 0.92. This is one part of the list.

Test: chemical genetic growth profiling, strain panel (AID 1159580);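 further: tested at 20 µM; growth read once vehicle control cultures reached saturation at 30 °C; 1 = growth at the plate median or of vehicle wells; lower values mean less growth of the strain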
Conditions: S. cerevisiae deletion strains, growth OD
[1] = locus YAR019C, strain CDC15, hits give low values
[2] = locus YBL105C, strain PKC1, hits give low values
[3] = locus YBR135W, strain CKS1, hits give low values
[4] = locus YBR136W, strain MEC1, hits give low values
[5] = locus YBR160W, strain CDC28, hits give low values
[6] = locus YDL017W, strain CDC7, hits give low values
[7] = locus YDL028C, strain MPS1, hits give low values
[8] = locus YDL101C, strain DUN1, hits give low values
[9] = locus YDL108W, strain KIN28, hits give low values
[10] = locus YDL132W, strain cdc53, hits give low values
[11] = locus YDL214C, strain PRR2, hits give low values
[12] = locus YDR052C, strain DBF4, hits give low values
[13] = locus YDR054C, strain cdc34, hits give low values
[14] = locus YDR226W, strain ADK1, hits give low values
[15] = locus YDR477W, strain SNF1, hits give low values
[16] = locus YER123W, strain YCK3, hits give low values
[17] = locus YER133W, strain GLC7, hits give low values
[18] = locus YFL009W, strain cdc4, hits give low values
[19] = locus YFL029C, strain CAK1, hits give low values
[20] = locus YFR003C, strain YPI1, hits give low values
[21] = locus YFR019W, strain FAB1, hits give low values
[22] = locus YFR028C, strain CDC14, hits give low values
[23] = locus YGR040W, strain KSS1, hits give low values
[24] = locus YGR052W, strain FMP48, hits give low values
[25] = locus YGR092W, strain DBF2, hits give low values
[26] = locus YHR030C, strain SLT2, hits give low values
[27] = locus YHR079C, strain IRE1, hits give low values
[28] = locus YHR082C, strain KSP1, hits give low values
[29] = locus YHR205W, strain SCH9, hits give low values
[30] = locus YIL147C, strain SLN1, hits give low values
[31] = locus YJL095W, strain BCK1, hits give low values
[32] = locus YJL128C, strain PBS2, hits give low values
[33] = locus YJL157C, strain FAR1, hits give low values
[34] = locus YJR016C, strain ILV3, hits give low values
[35] = locus YJR066W, strain TOR1 (second series), hits give low values
[36] = locus YJR066W, strain TOR1, hits give low values
[37] = locus YKL048C, strain ELM1, hits give low values
[38] = locus YKL067W, strain YNK1, hits give low values
[39] = locus YKL101W, strain HSL1, hits give low values
[40] = locus YKL193C, strain SDS22, hits give low values
[41] = locus YKL203C, strain TOR2, hits give low values
[42] = locus YLR113W, strain HOG1, hits give low values
[43] = locus YLR133W, strain CKI1, hits give low values
[44] = locus YLR403W, strain SFP1, hits give low values
[45] = locus YML070W, strain DAK1, hits give low values
[46] = locus YMR001C, strain CDC5, hits give low values
[47] = locus YMR205C, strain PFK2 (second series), hits give low values
[48] = locus YMR277W, strain FCP1, hits give low values
[49] = locus YNL006W, strain LST8, hits give low values
[50] = locus YNL020C, strain ARK1, hits give low values
[51] = locus YNL161W, strain CBK1, hits give low values
[52] = locus YNL183C, strain NPR1, hits give low values
[53] = locus YNL207W, strain RIO2, hits give low values
[54] = locus YNL222W, strain SSU72, hits give low values
[55] = locus YNL307C, strain MCK1 (second series), hits give low values
[56] = locus YOL078W, strain AVO1, hits give low values
[57] = locus YOL136C, strain PFK27, hits give low values
[58] = locus YOR061W, strain CKA2, hits give low values
[59] = locus YOR119C, strain RIO1, hits give low values
[60] = locus YOR231W, strain MKK1, hits give low values
[61] = locus YOR329C, strain SCD5, hits give low values
[62] = locus YPL031C, strain PHO85, hits give low values
[63] = locus YPL153C, strain RAD53, hits give low values
[64] = locus YPL204W, strain HRR25, hits give low values
[65] = locus YPL209C, strain IPL1, hits give low values
[66] = locus YPL256C, strain CLN2, hits give low values
[67] = locus YPR025C, strain CCL1, hits give low values
[68] = locus YPR106W, strain ISR1, hits give low values
[69] = locus YPR111W, strain DBF20, hits give low values
[70] = strain NNK1, hits give low values
[71] = strain TSCII, hits give low values
[72] = locus YAL040C, strain CLN3, hits give low values
[73] = locus YCL061C, strain MRC1 (second series), hits give low values
[74] = locus YDR363W, strain ESC2, hits give low values
[75] = locus YER002W, strain NOP16, hits give low values
[76] = locus YMR307W, strain GAS1, hits give low values
[77] = locus YNL128W, strain TEP1, hits give low values
[78] = locus YNL175C, strain NOP13, hits give low values
[79] = locus YNL197C, strain WHI3, hits give low values
[80] = locus YNL224C, strain SQS1, hits give low values
[81] = locus YOR083W, strain WHI5 (second series), hits give low values

Measured: normalized growth

OC(c1ccc(C(F)(F)F)cc1)c1cccc(C(F)(F)F)c1 (centres undefined)
active: [42] 0.789 | [66] 0.839
inactive: [1] 0.972 | [2] 0.973 | [3] 0.973 | [4] 0.967 | [5] 0.969 | [6] 0.964 | [7] 0.974 | [8] 0.975 | [9] 0.968 | [10] 0.974 | [11] 0.985 | [12] 0.977 | [13] 0.974 | [14] 0.977 | [15] 0.999 | [16] 0.945 | [17] 0.992 | [18] 0.981 | [19] 0.962 | [20] 0.969 | [21] 1 | [22] 0.975 | [23] 0.984 | [24] 1 | [25] 0.948 | [26] 0.867 | [27] 0.885 | [28] 1.09 | [29] 0.949 | [30] 0.971 | [31] 0.953 | [32] 0.942 | [33] 1.01 | [34] 0.984 | [35] 1.04 | [36] 1.05 | [37] 0.977 | [38] 0.992 | [39] 0.97 | [40] 0.973 | [41] 1.02 | [43] 0.999 | [44] 1.04 | [45] 0.96 | [46] 0.973 | [47] 0.993 | [48] 0.974 | [49] 0.966 | [50] 0.998 | [51] 0.984 | [52] 1.01 | [53] 0.978 | [54] 0.973 | [55] 0.989 | [56] 0.974 | [57] 0.968 | [58] 1 | [59] 1.07 | [60] 0.92 | [61] 0.967 | [62] 0.978 | [63] 0.991 | [64] 0.959 | [65] 0.973 | [67] 0.968 | [68] 0.99 | [69] 1 | [70] 0.975 | [71] 0.975

OC[C@H]1O[C@@H](n2cnc3cncnc32)[C@H](O)[C@@H]1O
inactive: [72] 1.01 | [73] 1.01 | [74] 1 | [75] 1.01 | locus YGR078C, strain PAC10, hits give low values 1.03 | locus YMR263W, strain SAP30, hits give low values 0.997 | [76] 1 | [77] 1.03 | [78] 1.02 | [79] 1 | [80] 1.02 | [81] 1.07

COc1ccccc1N1CCN(CCCNc2c(C)c(=O)n(C)c(=O)n2C)CC1
inactive: locus YAL013W, strain DEP1, hits give low values 1.02 | [72] 0.984 | [73] 0.998 | locus YDR150W, strain NUM1, hits give low values 1 | [74] 1.01 | [75] 0.999 | locus YGR229C, strain SMI1, hits give low values 1.04 | locus YJR075W, strain HOC1, hits give low values 1.01 | [76] 1.02 | [77] 1 | [78] 0.976 | [79] 0.985 | [80] 0.995 | locus YNL322C, strain KRE1, hits give low values 0.987 | [81] 0.978

COc1ccccc1C(C[N+](=O)[O-])c1c(N)n(C)c(=O)n(C)c1=O (centres undefined)
inactive: [1] 0.942 | [2] 0.955 | [3] 0.954 | [4] 0.945 | [5] 0.953 | [6] 0.958 | [7] 0.948 | [8] 0.916 | [9] 0.945 | [10] 0.953 | [12] 0.962 | [13] 0.945 | [14] 0.954 | [18] 0.96 | [19] 0.933 | [20] 0.953 | [22] 0.956 | [30] 0.953 | [32] 0.941 | [34] 0.962 | [40] 0.963 | [46] 0.946 | [48] 0.956 | [49] 0.957 | [51] 0.957 | [53] 0.954 | [54] 0.956 | [56] 0.956 | [58] 0.678 | [61] 0.956 | [65] 0.95 | [67] 0.958 | [68] 0.961 | [69] 0.966 | [70] 0.953 | [71] 0.941
active: [11] 0.583 | [15] 0.555 | [16] 0.374 | [17] 0.602 | [21] 0.263 | [23] 0.643 | [24] 0.512 | [25] 0.443 | [26] 0.302 | [27] 0.401 | [28] 0.559 | [29] 0.21 | [31] 0.33 | [33] 0.593 | [35] 0.133 | [36] 0.369 | [37] 0.654 | [38] 0.612 | [39] 0.621 | [41] 0.61 | [42] 0.382 | [43] 0.616 | [44] 0.49 | [45] 0.527 | [47] 0.679 | [50] 0.688 | [52] 0.381 | [55] 0.151 | [57] 0.485 | [59] 0.641 | [60] 0.468 | [62] 0.467 | [63] 0.546 | [64] 0.603 | [66] 0.348
